Experimental data reported in PubChem BioAssay (NCI).
The panel holds about 83,000 compounds, 20% with a hit somewhere; the sample as a whole holds those more often.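 96-well plates, one dose, 48 hours. Percent growth reported; active if below 10.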 A number with no mark means an inactive call. The source made the active and inactive calls.

System: A549/ATCC NSCLC
Assay: NCI-60 one-dose screen, 48 h (100 = growth as untreated, 0 = no growth, -100 = all killed)
Conditions: 10 µM unless noted

Q: With `CCn1cc(C(=O)N/N=C/c2cccc(F)c2)c(=O)c2cc(F)c(N3CCNC(C)C3)c(F)c21` (stereo unspecified) as the compound, how does the growth read?
A: Its growth is -66.6% (active).

Q: For `CCCC(=O)NC(c1ccc2c(c1)OCO2)c1cc(Cl)c2cccnc2c1O` (stereo unspecified), which growth is on record?
A: The growth was 30.7%.

Q: How did the growth turn out when `O=C(c1cccc(N2CCOCC2)n1)c1c[nH]c2ccccc12` was run?
A: The growth was 95.3%.

Q: Which growth does the source give for `Cc1cc(C(=O)CCCC(=O)c2cc(C)c(O)c(C)c2)cc(C)c1O` here?
A: Its growth is 104%.

Q: How did the growth turn out when `O=C(/C=C/c1ccccc1)c1cccc2ccccc12` was run?
A: Its growth is 39%.

Q: For `CNC(=O)c1cc(Oc2ccc3c(c2)sc2nc(-c4ccc(NC(=O)[C@@H](NC(=O)OC)C(C)C)cc4)cn23)ccn1`, which growth is on record?
A: Its growth is 80.8%.

Q: `FC(F)(F)c1[nH]ncc1-c1nc2ccc3[nH]ncc3c2c2c1CCCC2` was tested. Which growth did it give?
A: The growth was 0.818% (active).

Q: With `COC(=O)c1ccc2c(c1)c1c(C)c3cnccc3c(C)c1n2C` as the compound, how does the growth read?
A: The growth was -17% (active).

Q: `CC1=C2[C@@H](CC1)[C@]1(C)O[C@@](C3CCNCC3)(C[C@H]1OC(=O)CO)[C@H]2OC(=O)/C=C/c1ccccc1` was tested. Which growth did it give?
A: The growth was 92.2%.

Q: With `CCOC(=O)CC1CSC(N/N=C/c2ccc(F)c(Br)c2)=N1` (stereo unspecified) as the compound, how does the growth read?
A: The growth was 91.2%.

Q: For `O=C1/C(=C/c2cccc(Br)c2)COc2ccc(O)cc21`, which growth is on record?
A: Its growth is 66.2%.

Q: How did the growth turn out when `O=C(Cn1nc(-c2cccc3ccccc23)ccc1=O)NCc1cccc(Cl)c1` was run?
A: Its growth is 28.5% [50 µM].

Q: For `COc1cc(O)c2c(=O)c3c(CC=C(C)C)cc(OC)c(O)c3oc2c1`, which growth is on record?
A: The growth was 35.6%.

Q: For `Nc1ccc(Br)cc1C(F)(F)F`, which growth is on record?
A: Its growth is 102%.

Q: `O=C(Nc1ccc(Oc2cccc(Cl)c2)c(Cl)c1)c1cccnn1` was tested. Which growth did it give?
A: The growth was 75.3%.

Q: `COc1cccc(-c2cn3nc(-c4cn(C)c5ccccc45)sc3n2)c1` was tested. Which growth did it give?
A: The growth was 94.6%.

Q: How did the growth turn out when `c1ccc(-c2c(-c3ccccc3)[n+](Cc3ccc4ccccc4c3)cn2Cc2ccc3ccccc3c2)cc1` was run?
A: The growth was -81.8% (active).

Q: For `COc1ccc(C2[C@@H](c3ccccc3)C(=O)N2c2cc(OC)c(OC)c(OC)c2)cc1F` (stereo partly specified), which growth is on record?
A: The growth was 8.88% (active).

Q: How did the growth turn out when `CC(C)CCC[C@@H](C)[C@H]1CC[C@H]2[C@@H]3CC=C4c5sc(Nc6cc(C(F)(F)F)cc(C(F)(F)F)c6)nc5CC[C@]4(C)[C@H]3CC[C@]12C` was run?
A: Its growth is 92.1%.

Q: With `Nc1cc(C(=O)O)cc(-n2c(O)c(C=C3N=c4ccccc4=N3)sc2=S)c1` as the compound, how does the growth read?
A: The growth was 104%.

Q: `COc1cccc(CNc2c3ccccc3nc3ccccc23)c1OC` was tested. Which growth did it give?
A: The growth was 30.3%.

Q: With `Clc1ccc(Nc2ncc(Cc3cccc(Cl)c3Cl)s2)cc1` as the compound, how does the growth read?
A: The growth was 86.7%.

Q: `CCOC(=O)c1cnn(CC(C)O)c1NC(=O)NCc1cccc(F)c1` (stereo unspecified) was tested. Which growth did it give?
A: Its growth is 100%.

Q: With `C=C1C(=O)O[C@@H]2C3C(=C(C)CC[C@@H]12)CC1O[C@]13C` (stereo partly specified) as the compound, how does the growth read?
A: Its growth is 90.1% [6.75 µM].

Q: How did the growth turn out when `CCOC(=O)C1=C(c2ccccc2)N=C2N(c3ccccc3)N=C(C(C)=O)N2C1c1ccc(F)cc1` (stereo unspecified) was run?
A: Its growth is 101%.

Q: How did the growth turn out when `CCCOC(=O)Nc1nc2ccc(SCC)cc2s1` was run?
A: The growth was 80.5%.

System: 786-0 renal
Assay: as above
Conditions: 10 µM unless noted

Q: Which growth does the source give for `COC(=O)c1sccc1-c1cc(O)c(C(=O)Nc2ccccc2)s1` here?
A: Its growth is 106%.

Q: With `O=C(C1=Cc2cc3ccccc3n2Cc2cnnn21)c1ccc(F)cc1` as the compound, how does the growth read?
A: The growth was 99.1%.

Q: `Cc1cccc(N2C(=O)/C(=C/C(Cl)=C/c3ccc([N+](=O)[O-])cc3)SC2=S)c1C` was tested. Which growth did it give?
A: The growth was 1.63% (active).

Q: How did the growth turn out when `CS(=O)/C(C#N)=C\C=C\c1cccc(Cl)c1` (stereo unspecified) was run?
A: The growth was 19.2%.

Q: For `CCOC(=O)/C=C1\S/C(=N\Nc2cc(=O)[nH]c3ccc(Br)cc23)N(c2ccccc2)C1=O`, which growth is on record?
A: The growth was 86%.

Q: `Cc1ccc2nc(-c3ccc(C(=O)N/N=C/c4ccc([N+](=O)[O-])cc4)cc3)[nH]c2c1` was tested. Which growth did it give?
A: Its growth is 97.6%.

Q: For `COc1ccc(/C=C/C(c2cc(OC)c(OC)c(OC)c2)n2cncn2)cc1O` (stereo unspecified), which growth is on record?
A: The growth was 23.3%.

Q: How did the growth turn out when `CCCCCCCCCCCCCCCCCCOc1ccccc1CC(=O)NCC[N+](C)(C)C` was run?
A: The growth was 16.2%.

Q: `CCOC(=O)c1c(C)nc2ccccc2c1/C=C/c1ccc(F)cc1` was tested. Which growth did it give?
A: Its growth is 79.5%.

Q: Which growth does the source give for `N#Cc1c(-c2ccccc2)cc(-c2ccccc2)n(CCCCC(=O)NO)c1=O` here?
A: Its growth is 7% (active).

Q: `COc1cc(Cc2cc(OC)c(O)c(OC)c2)cc(OC)c1O` was tested. Which growth did it give?
A: The growth was 107%.

Q: `COc1cc(/C=C/c2cc(/C=C/c3ccc(O)c(OC)c3)n(C(=O)Nc3ccc(Cl)cc3)n2)ccc1O` was tested. Which growth did it give?
A: The growth was -2.2% (active).

Q: `NS(=O)(=O)c1ccc(C(=O)NN2C(=O)c3ccccc3C2=O)cc1` was tested. Which growth did it give?
A: Its growth is 105%.

Q: `CS(=O)(=O)c1ccc(-c2nc3ccccc3n2CC(=O)N/N=C/c2ccccc2)cc1` was tested. Which growth did it give?
A: Its growth is 97.1%.

Q: For `CCn1cc(C(=O)N/N=C/c2cccc(F)c2)c(=O)c2cc(F)c(N3CCNC(C)C3)c(F)c21` (stereo unspecified), which growth is on record?
A: The growth was -39.7% (active).

Q: With `CCCC(=O)NC(c1ccc2c(c1)OCO2)c1cc(Cl)c2cccnc2c1O` (stereo unspecified) as the compound, how does the growth read?
A: The growth was 32.4%.

Q: For `O=C(c1cccc(N2CCOCC2)n1)c1c[nH]c2ccccc12`, which growth is on record?
A: The growth was 98.7%.

Q: How did the growth turn out when `Cc1cc(C(=O)CCCC(=O)c2cc(C)c(O)c(C)c2)cc(C)c1O` was run?
A: Its growth is 93.9%.

Q: Which growth does the source give for `O=C(/C=C/c1ccccc1)c1cccc2ccccc12` here?
A: The growth was 83.5%.

Q: Which growth does the source give for `CNC(=O)c1cc(Oc2ccc3c(c2)sc2nc(-c4ccc(NC(=O)[C@@H](NC(=O)OC)C(C)C)cc4)cn23)ccn1` here?
A: The growth was 87.4%.

Q: Which growth does the source give for `FC(F)(F)c1[nH]ncc1-c1nc2ccc3[nH]ncc3c2c2c1CCCC2` here?
A: Its growth is -23.8% (active).

Q: Which growth does the source give for `COC(=O)c1ccc2c(c1)c1c(C)c3cnccc3c(C)c1n2C` here?
A: Its growth is -63.4% (active).

Q: How did the growth turn out when `CC1=C2[C@@H](CC1)[C@]1(C)O[C@@](C3CCNCC3)(C[C@H]1OC(=O)CO)[C@H]2OC(=O)/C=C/c1ccccc1` was run?
A: Its growth is 86.2%.

Q: Which growth does the source give for `CCOC(=O)CC1CSC(N/N=C/c2ccc(F)c(Br)c2)=N1` (stereo unspecified) here?
A: The growth was 100%.

Q: For `O=C1/C(=C/c2cccc(Br)c2)COc2ccc(O)cc21`, which growth is on record?
A: Its growth is 50%.

Q: Which growth does the source give for `O=C(Cn1nc(-c2cccc3ccccc23)ccc1=O)NCc1cccc(Cl)c1` here?
A: The growth was 37.7% [50 µM].

Q: `COc1cc(O)c2c(=O)c3c(CC=C(C)C)cc(OC)c(O)c3oc2c1` was tested. Which growth did it give?
A: Its growth is 36.1%.

Q: `Nc1ccc(Br)cc1C(F)(F)F` was tested. Which growth did it give?
A: The growth was 105%.

Q: `O=C(Nc1ccc(Oc2cccc(Cl)c2)c(Cl)c1)c1cccnn1` was tested. Which growth did it give?
A: Its growth is 77.4%.

Q: With `COc1cccc(-c2cn3nc(-c4cn(C)c5ccccc45)sc3n2)c1` as the compound, how does the growth read?
A: The growth was 104%.

Q: How did the growth turn out when `c1ccc(-c2c(-c3ccccc3)[n+](Cc3ccc4ccccc4c3)cn2Cc2ccc3ccccc3c2)cc1` was run?
A: The growth was -92.2% (active).

Q: With `COc1ccc(C2[C@@H](c3ccccc3)C(=O)N2c2cc(OC)c(OC)c(OC)c2)cc1F` (stereo partly specified) as the compound, how does the growth read?
A: Its growth is 13.9%.

Q: How did the growth turn out when `CC(C)CCC[C@@H](C)[C@H]1CC[C@H]2[C@@H]3CC=C4c5sc(Nc6cc(C(F)(F)F)cc(C(F)(F)F)c6)nc5CC[C@]4(C)[C@H]3CC[C@]12C` was run?
A: Its growth is 110%.

Q: `Nc1cc(C(=O)O)cc(-n2c(O)c(C=C3N=c4ccccc4=N3)sc2=S)c1` was tested. Which growth did it give?
A: The growth was 102%.

Q: How did the growth turn out when `COc1cccc(CNc2c3ccccc3nc3ccccc23)c1OC` was run?
A: Its growth is 38.8%.

Q: With `Clc1ccc(Nc2ncc(Cc3cccc(Cl)c3Cl)s2)cc1` as the compound, how does the growth read?
A: Its growth is 95.2%.

Q: How did the growth turn out when `CCOC(=O)c1cnn(CC(C)O)c1NC(=O)NCc1cccc(F)c1` (stereo unspecified) was run?
A: The growth was 95.1%.

Q: How did the growth turn out when `C=C1C(=O)O[C@@H]2C3C(=C(C)CC[C@@H]12)CC1O[C@]13C` (stereo partly specified) was run?
A: The growth was 83.1% [6.75 µM].

Q: With `CCOC(=O)C1=C(c2ccccc2)N=C2N(c3ccccc3)N=C(C(C)=O)N2C1c1ccc(F)cc1` (stereo unspecified) as the compound, how does the growth read?
A: The growth was 99.6%.

Q: With `CCCOC(=O)Nc1nc2ccc(SCC)cc2s1` as the compound, how does the growth read?
A: Its growth is 93.9%.
